The target in experiment [1] is Lysosomal acid glucosylceramidase (Homo sapiens) (UniProt P04062). As to the kind of experiment: Glucocerebrosidase-p2 (AID 348; in the data active means potency below about 10 µM; further: potency means the concentration at half of the fitted maximal effect). As to conditions: purified GBA, blue fluorogenic substrate, 40 min. Summed up: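 Compounds titrated from 0.6 nM upwards against 0.2 nM enzyme in pH 5.9 citric acid/KH2PO4, taurocholate, tween-20; blue fluorogenic substrate 80 uM, 40 min room temperature, stopped and read Ex 365/Em 440 for AC50.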

A short description of experiment [2]: AP1 Signaling Pathway (AID 357).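 Further: ME-180 reporter cells stimulated with EGF at its EC50 level; on the % scale 0 is the no-effect control and ±100 the full control effect.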 Particulars: ME-180 AP-1-bla reporter, EGF-induced, beta-lactamase ratio, 5 h; at 7.69 µM (top of the series) unless noted. Summed up:
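In this screen, ME-180 cells in Opti-MEM with 0.5% dialyzed FBS received EC50 EGF and compound titrations for 5 h. AP-1 reporter beta-lactamase was detected via CCF4 ratio, giving AC50 for positive and negative modulators.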

Experiment [3] deals with Cytochrome P450 1A2 (Homo sapiens) (UniProt P05177). Description: p450-cyp1a2 (AID 410; calls by dose curve; further: potency means the concentration at half of the fitted maximal effect). Particulars: recombinant CYP1A2, luciferin-ME demethylation, luminescence; series mostly up to 57 µM. In outline: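 Human CYP1A2 (20nM) demethylated Luciferin-ME at its Km (100uM) in 100mM KPO4. After 10 min compound preincubation, NADPH regeneration ran the reaction 60 min at room temperature. Luciferin was read by luminescence, normalized to 57 uM furafylline.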

Experiment [4] in a line: NFAT Signaling Pathway (AID 444).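 Further: carbachol stimulus at about its EC50 of 1 µM final; on the % scale 0 is the no-effect control and ±100 the full control effect.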 As to conditions: Jurkat NFAT-bla M1, carbachol, beta-lactamase ratio, 5 h; at 7.69 µM (top of the series) unless noted. Summed up: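 Read-out: CCF4 FRET ratio (460 nm/530 nm) after 1 h RT dye loading, used for %activity and AC50 from titration series. Cells: Jurkat NFAT-β-lactamase/M1 line, treated with compound plus 1 uM carbachol for 5 h, 37 °C.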

In experiment [5] the target is Glucocorticoid receptor (Homo sapiens) (UniProt P04150). Description: GR-EFC Redistribution (AID 451; calls by dose curve; further: potency means the concentration at half of the fitted maximal effect). Particulars: CHO-K1 GR-EFC translocation, beta-gal luminescence, 2 h. In outline: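 Translocation of GR-ED fusion to nuclear EA restores b-gal, read by luminescence after 1 h room-temperature detection. Engineered CHO-K1 biosensor cells, 1,000/well, exposed 2 h at 37 C to titrations up to 46 uM final.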

In experiment [6] the target is Mitogen-activated protein kinase 10 (Mus musculus) (UniProt Q61831). As to the kind of experiment: JNK3 AlphaScreen Assay (AID 530).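 Further: kinase came from lysate of stimulated human HepG2 cells; signal reports phosphorylation of biotinylated GST-cJun 1-79 at Ser73 with 10 µM ATP; on the % scale 0 is the no-effect control and ±100 the full control effect.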 As to conditions: JNK3 lysate, c-Jun phosphorylation; series mostly up to 57.1 µM. Summed up:
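Room-temperature AlphaScreen kinase assay; pre-activated HepG2 lysate as JNK3 source, biotin-GST-cJun(1-79) substrate, 10 uM ATP, compound 15 min preincubation.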
For orientation: Bead proximity is the source of the signal in Alpha formats.

Experiment [7] addresses 3',5'-cyclic-AMP phosphodiesterase 4B (Homo sapiens) (UniProt Q07343). Description: qHTS Assay for Inhibitors of PDE-IV (AID 607; active means well fitted activation curve with a large enough effect in the main read-out, with a control signal flat, not every such curve was filed as active; further: % of control where 0% means no effect). Particulars: HEK293 ACTOne CNG channel cells, membrane potential fluorescence; series mostly up to 22.9 µM. Summed up: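 HEK293 ACTOne cells with CNG channel (1000/well), endogenous PDE4; membrane potential dye, compounds up to 22.9 uM final. Fluorescence Ex 535/Em 590; RO 20-1724 (100 uM final) as reference.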

For experiment [8], the target named is Cytochrome P450 3A4 (Homo sapiens) (UniProt P08684). Description: qHTS Assay for Activators of Cytochrome P450 3A4 (AID 885; active means well fitted curve in the direction sought with a large enough effect; an effect the other way counts as inactive or inconclusive; further: nearly all actives have a fitted effect of over 65% in size; further: potency means the concentration at half of the fitted maximal effect). Particulars: recombinant CYP3A4, Luciferin-PPXE luminescence, 60 min; series mostly up to 57.1 µM. In outline: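 Human CYP3A4 (20 nM) with Luciferin-PPXE at 25 uM (its KM) in 200 mM KPO4; 10 min compound preincubation, then NADPH regeneration and 60 min reaction at RT. Luciferin read by luminescence; normalized to 57 uM ketoconazole full inhibition.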

Experiment [9] is described as follows: Confirmation and Secondary Assay for Modulators of Hemoglobin Beta Chain Splicing at IVS2 654 locus (AID 910; active means well fitted curve in the direction sought with a large enough effect; an effect the other way counts as inactive or inconclusive;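 further: HeLa cells stably carrying EGFP split by mutant beta-globin IVS2-654 intron; per-well total GFP intensity by laser scanning cytometry after 2-day treatment; % of control where 0% means no effect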). As to conditions: HeLa EGFP-654 splicing reporter, GFP fluorescence, 48 h; series mostly up to 38.3 µM. In outline: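 Readout: per-well total peak green fluorescence (488 nm ex, 500–520 nm em) from objects 5–250 µm, reflecting correct splicing of an EGFP-654 reporter. Compounds were applied for 2 days at 37 °C to overnight-plated HeLa EGFP-654 cells; controls were DMSO and 500 nM IVS2-654 PNA.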

Experiment [10] is described as follows: Confirmation and Secondary Assay for Modulators of Hemoglobin Beta Chain Splicing at IVS2 705 locus (AID 930; active means well fitted curve in the direction sought with a large enough effect; an effect the other way counts as inactive or inconclusive;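 further: HeLa cells stably expressing the EGFP-705 splicing reporter; % of control where 0% means no effect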). As to conditions: HeLa EGFP-705 splicing reporter, GFP fluorescence, 48 h; series mostly up to 38.3 µM. In outline: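 Splice-correction reporter: EGFP cDNA split by beta-globin intron 2 bearing the 705 mutation, stably in HeLa. Compound incubation 2 days, 37C; fluorescent objects 5-250 µm summed per well.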

Experiment [11] in a line: qHTS Assay for Lipid Storage Modulators (AID 1519; calls by dose curve). Particulars: Drosophila S3 cells, BODIPY lipid droplet/cell ratio, laser cytometry, cells loaded with oleic acid; for activity change, negative = inhibition: at 57.5 µM (top of the series). Summed up: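 Cells seeded at 5,000 per well were treated with compounds over a concentration series and loaded with oleic acid (400 uM, as added). Lipid droplet fluorescence (488 nm excitation, 500-530 nm channel) was read by laser-scanning cytometry and normalized to 20 uM Triacsin C.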
Background: In qHTS, concentration-response curves come from the screen itself.

The target of experiment [12] is Ubiquitin carboxyl-terminal hydrolase 1 (Homo sapiens) (UniProt O94782). Description: Inhibitors of USP1/UAF1: Pilot qHTS (AID 504865; active means well fitted curve in the direction sought with a large enough effect; an effect the other way counts as inactive or inconclusive;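 further: rhodamine fluorescence freed from ubiquitin-rhodamine substrate followed over time; top concentration of the series differs between compounds; on the % scale 0 is the no-effect control and ±100 the full control effect; nearly all actives have a fitted effect of over 35% in size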). As to conditions: purified USP1/UAF1, Ub-rhodamine cleavage fluorescence; series mostly up to 54.9 µM. In outline: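 Enzyme-free wells gave the negative control, while test wells held 1nM USP1/UAF1 preincubated with compound for 15 min at room temperature. Ub-Rho at 150nM final started the reaction, and fluorescence at 480/540 nm was recorded kinetically.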

A short description of experiment [13]: Stat Signaling Pathway (AID 446).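 Further: ME-180 cervical cancer cells given 40 pM IL-6 alongside compound; SIE-controlled beta-lactamase reporter measured as 460/530 nm FRET emission ratio; on the % scale 0 is the no-effect control and ±100 the full control effect.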 Particulars: ME-180 (cervical carcinoma) SIE beta-lactamase reporter, IL-6 stimulated, 5 h; at 7.69 µM (top of the series) unless noted. In outline:
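ME-180 cells carrying a SIE-driven beta-lactamase reporter are stimulated with 40 pM IL-6 for 5 h at 37C in the presence of compound. The 460/530 nm FRET substrate ratio is read after 2.5 h at RT. Data are normalised to 300 pM IL-6 and to 125 nM JAK inhibitor controls.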

The target of experiment [14] is Cytochrome P450 3A4 (Homo sapiens) (UniProt P08684). Description: qHTS Assay for Inhibitors and Substrates of Cytochrome P450 3A4 (AID 884; active means well fitted curve in the direction sought with a large enough effect; an effect the other way counts as inactive or inconclusive; further: nearly all actives have a fitted effect of over 50% in size; further: potency means the concentration at half of the fitted maximal effect). As to conditions: recombinant CYP3A4, Luciferin-PPXE luminescence; series mostly up to 57.1 µM. In outline:
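20 nM human CYP3A4 with 25 uM Luciferin-PPXE (at KM) in 200 mM KPO4, preincubated 10 min with compound; NADPH regeneration started a 60 min RT reaction. Luciferin detected by luminescence, normalized to 57 uM ketoconazole as full inhibition.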

In experiment [15] the target is Cytochrome P450 2D6 (Homo sapiens) (UniProt P10635). Description: qHTS Assay for Inhibitors and Substrates of Cytochrome P450 2D6 (AID 891; active means well fitted curve in the direction sought with a large enough effect; an effect the other way counts as inactive or inconclusive; further: potency means the concentration at half of the fitted maximal effect; nearly all actives have a fitted effect of over 60% in size). As to conditions: recombinant CYP2D6, luciferin-ME EGE luminescence; series mostly up to 57.1 µM. In outline:
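Human CYP2D6 (5 nM) with 30 uM Luciferin-ME EGE (at Km) in 100 mM KPO4, compound preincubated 10 min, then NADPH regeneration system for 60 min at room temperature. Luciferin read by luminescence; normalized to 1.43 uM quinidine.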

Experiment [16] deals with Glucocorticoid receptor (Homo sapiens) (UniProt P04150). As to the kind of experiment: GR-GFP Redistribution (AID 450;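 active means compounds whose dose series gives a full or clear partial fitted curve of increased nuclear translocation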; further: potency means the concentration at half of the fitted maximal effect). Particulars: U2OS GR-GFP nuclear translocation, laser cytometry, 2 h.
[17] abbreviates: measured here: cell count channel max response.
[18] abbreviates: measured here: lipid channel max response.

Molecules are shown by their SMILES. Records with an inconclusive call do not appear. Activity calls are given as the source filed them. Unless noted, the call rests on the fitted dose curve; in most records, active means well fitted curve in either direction with a large enough effect (not every such curve was filed as active); inconclusive means small, poorly fitted or top-dose-only effect, or another doubt; inactive means flat fitted curve, though single readings scatter. Bounds are passed on as bounds.

Sequence of 3',5'-cyclic-AMP phosphodiesterase 4B (Homo sapiens) (Q07343 whole entry, looked up): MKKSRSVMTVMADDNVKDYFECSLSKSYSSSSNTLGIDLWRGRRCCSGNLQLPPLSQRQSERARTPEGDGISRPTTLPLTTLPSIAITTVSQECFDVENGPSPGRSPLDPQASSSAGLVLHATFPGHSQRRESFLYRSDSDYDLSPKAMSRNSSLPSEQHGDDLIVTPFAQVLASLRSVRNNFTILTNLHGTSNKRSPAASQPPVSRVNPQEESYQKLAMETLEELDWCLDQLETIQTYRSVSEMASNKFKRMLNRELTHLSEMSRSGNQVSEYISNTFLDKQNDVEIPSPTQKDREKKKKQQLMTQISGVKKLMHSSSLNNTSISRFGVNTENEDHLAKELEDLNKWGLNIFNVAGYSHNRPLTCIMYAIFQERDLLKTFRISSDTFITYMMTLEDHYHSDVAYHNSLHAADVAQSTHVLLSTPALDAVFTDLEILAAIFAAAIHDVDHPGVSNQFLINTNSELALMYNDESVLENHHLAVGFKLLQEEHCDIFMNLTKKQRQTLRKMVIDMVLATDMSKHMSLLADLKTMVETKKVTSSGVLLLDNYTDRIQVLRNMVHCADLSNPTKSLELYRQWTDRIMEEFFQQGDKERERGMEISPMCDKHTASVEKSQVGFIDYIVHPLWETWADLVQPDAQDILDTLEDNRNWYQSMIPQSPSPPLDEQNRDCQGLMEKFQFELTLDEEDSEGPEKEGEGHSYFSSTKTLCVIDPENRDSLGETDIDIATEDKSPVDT
Sequence of Cytochrome P450 3A4 (Homo sapiens) (P08684 whole entry, looked up): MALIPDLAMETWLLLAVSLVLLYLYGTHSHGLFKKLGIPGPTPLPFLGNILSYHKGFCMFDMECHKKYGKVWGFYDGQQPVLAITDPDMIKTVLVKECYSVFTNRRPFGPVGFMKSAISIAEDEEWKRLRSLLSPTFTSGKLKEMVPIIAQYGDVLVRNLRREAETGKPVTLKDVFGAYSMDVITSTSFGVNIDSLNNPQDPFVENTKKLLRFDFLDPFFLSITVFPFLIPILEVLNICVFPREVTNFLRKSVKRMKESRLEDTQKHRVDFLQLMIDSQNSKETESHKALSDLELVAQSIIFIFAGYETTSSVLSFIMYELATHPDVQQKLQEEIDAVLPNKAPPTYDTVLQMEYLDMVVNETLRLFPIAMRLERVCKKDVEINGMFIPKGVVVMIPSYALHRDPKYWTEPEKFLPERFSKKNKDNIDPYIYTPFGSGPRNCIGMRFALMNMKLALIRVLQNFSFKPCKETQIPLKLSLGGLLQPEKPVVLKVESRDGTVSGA
Sequence of Lysosomal acid glucosylceramidase (Homo sapiens) (P04062 whole entry, looked up): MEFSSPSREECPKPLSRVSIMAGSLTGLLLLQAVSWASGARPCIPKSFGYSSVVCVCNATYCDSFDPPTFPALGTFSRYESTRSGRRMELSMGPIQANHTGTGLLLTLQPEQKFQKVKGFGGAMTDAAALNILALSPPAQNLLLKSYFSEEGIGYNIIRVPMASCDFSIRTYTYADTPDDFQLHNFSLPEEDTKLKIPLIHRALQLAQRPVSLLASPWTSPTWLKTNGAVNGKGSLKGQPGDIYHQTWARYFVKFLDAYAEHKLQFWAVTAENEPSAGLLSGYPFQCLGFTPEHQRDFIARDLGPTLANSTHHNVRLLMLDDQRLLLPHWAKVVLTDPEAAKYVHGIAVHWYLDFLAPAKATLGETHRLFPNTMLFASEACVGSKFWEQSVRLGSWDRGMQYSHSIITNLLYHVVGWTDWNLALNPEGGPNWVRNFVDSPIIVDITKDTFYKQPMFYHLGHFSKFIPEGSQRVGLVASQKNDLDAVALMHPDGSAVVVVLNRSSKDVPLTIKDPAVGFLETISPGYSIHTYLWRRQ
Sequence of Cytochrome P450 1A2 (Homo sapiens) (P05177 whole entry, looked up): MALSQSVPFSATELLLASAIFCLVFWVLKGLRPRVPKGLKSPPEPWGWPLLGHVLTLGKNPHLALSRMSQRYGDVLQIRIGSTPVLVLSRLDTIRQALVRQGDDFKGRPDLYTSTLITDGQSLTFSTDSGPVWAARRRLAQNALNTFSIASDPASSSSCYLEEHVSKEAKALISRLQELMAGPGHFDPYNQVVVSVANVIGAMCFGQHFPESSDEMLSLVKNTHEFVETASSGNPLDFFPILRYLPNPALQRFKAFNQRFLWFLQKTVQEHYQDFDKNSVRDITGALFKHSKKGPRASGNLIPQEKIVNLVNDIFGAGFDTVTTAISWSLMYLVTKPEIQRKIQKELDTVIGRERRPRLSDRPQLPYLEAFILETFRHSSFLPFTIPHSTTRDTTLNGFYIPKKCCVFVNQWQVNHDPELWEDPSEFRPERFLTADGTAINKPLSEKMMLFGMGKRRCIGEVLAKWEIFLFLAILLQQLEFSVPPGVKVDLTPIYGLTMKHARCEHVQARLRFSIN
Sequence of Glucocorticoid receptor (Homo sapiens) (P04150 whole entry, looked up, the tested form may be a part): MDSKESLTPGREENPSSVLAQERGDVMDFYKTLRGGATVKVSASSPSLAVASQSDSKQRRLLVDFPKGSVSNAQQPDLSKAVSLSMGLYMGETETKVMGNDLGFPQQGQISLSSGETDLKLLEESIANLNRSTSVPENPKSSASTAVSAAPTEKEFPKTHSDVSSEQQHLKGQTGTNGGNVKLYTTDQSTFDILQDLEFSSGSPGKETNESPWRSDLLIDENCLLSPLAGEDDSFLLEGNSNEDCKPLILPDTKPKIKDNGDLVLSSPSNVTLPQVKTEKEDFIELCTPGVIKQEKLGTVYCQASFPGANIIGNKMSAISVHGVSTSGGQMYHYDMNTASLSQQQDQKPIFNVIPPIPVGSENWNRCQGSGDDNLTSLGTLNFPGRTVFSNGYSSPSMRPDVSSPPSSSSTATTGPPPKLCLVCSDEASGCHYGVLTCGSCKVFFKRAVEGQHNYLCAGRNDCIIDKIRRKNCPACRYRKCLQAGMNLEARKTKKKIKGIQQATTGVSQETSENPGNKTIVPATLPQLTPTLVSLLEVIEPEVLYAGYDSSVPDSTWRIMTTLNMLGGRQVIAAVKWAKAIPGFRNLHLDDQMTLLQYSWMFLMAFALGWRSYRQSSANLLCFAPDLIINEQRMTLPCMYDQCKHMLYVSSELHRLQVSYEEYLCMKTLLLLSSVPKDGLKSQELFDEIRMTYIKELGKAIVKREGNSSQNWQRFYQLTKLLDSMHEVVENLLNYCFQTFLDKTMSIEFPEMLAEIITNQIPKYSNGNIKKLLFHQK
Sequence of Cytochrome P450 2D6 (Homo sapiens) (P10635 whole entry, looked up): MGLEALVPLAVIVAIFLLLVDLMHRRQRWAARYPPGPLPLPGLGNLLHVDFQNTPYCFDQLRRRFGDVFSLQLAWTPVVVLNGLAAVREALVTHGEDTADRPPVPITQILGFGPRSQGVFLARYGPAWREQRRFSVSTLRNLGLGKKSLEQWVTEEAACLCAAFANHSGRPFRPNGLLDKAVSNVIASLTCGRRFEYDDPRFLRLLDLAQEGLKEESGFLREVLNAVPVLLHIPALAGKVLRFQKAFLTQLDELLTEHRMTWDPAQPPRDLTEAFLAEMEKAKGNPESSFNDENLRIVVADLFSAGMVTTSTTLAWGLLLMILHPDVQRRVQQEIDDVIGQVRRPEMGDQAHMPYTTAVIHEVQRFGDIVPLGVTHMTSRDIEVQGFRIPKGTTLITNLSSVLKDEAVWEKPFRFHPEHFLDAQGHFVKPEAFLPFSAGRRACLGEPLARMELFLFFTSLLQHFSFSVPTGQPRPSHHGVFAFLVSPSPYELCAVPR
Sequence of Ubiquitin carboxyl-terminal hydrolase 1 (Homo sapiens) (O94782 whole entry, looked up): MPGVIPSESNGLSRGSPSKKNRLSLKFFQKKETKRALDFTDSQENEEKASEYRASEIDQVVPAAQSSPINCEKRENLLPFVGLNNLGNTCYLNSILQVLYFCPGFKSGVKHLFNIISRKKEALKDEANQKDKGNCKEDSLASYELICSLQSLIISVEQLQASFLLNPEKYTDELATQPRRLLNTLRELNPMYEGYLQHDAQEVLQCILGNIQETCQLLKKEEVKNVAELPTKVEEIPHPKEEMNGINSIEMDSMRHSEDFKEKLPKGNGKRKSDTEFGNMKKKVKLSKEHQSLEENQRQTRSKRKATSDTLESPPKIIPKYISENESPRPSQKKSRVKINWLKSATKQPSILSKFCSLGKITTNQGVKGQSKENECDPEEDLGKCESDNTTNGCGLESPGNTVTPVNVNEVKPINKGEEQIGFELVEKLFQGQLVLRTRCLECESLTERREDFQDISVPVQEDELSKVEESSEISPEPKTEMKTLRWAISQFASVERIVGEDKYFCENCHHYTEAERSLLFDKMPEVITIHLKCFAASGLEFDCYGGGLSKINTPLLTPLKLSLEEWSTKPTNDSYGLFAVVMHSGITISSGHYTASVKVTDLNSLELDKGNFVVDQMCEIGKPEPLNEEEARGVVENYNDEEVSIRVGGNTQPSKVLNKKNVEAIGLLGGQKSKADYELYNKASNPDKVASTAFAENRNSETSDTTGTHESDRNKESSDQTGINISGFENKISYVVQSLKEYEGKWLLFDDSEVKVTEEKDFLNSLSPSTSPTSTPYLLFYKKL

In the case of `N#Cc1ccccc1-c1cncnc1NCc1cccnc1`, the Potency is > 11.4 µM (inactive) in [1], 0.0631 µM (active) in experiment [3] and > 46 µM (inactive) in [5]. Further, the activity change, negative = inhibition in experiment [2] is -25.2% (inactive); in experiment [4], 5.72% (inactive); in experiment [11] it was 4.31% (inactive). For the same compound, the Potency result in experiment [6], in experiment [7], in experiment [8], in experiment [9] and in [12] was “inactive” each time. For the same compound, the outcome in [10] was inactive. Also, the results for the max response in experiment [11] (setting [17]) and in experiment [11] (setting [18]) were 7.61% and 12.5%, respectively.

Consider `O=C(c1cccc(F)c1)N1CCC2(CC1)CCN(C(c1ccccc1)c1ccccc1)CC2`, for which the Potency in experiment [1] was > 11.4 µM (inactive); in [3] it was 10 µM (active); in experiment [5], > 46 µM (inactive); in experiment [8] it was 5.01 µM (active); in [15], 3.16 µM (active). The activity change, negative = inhibition is 2.86% (inactive) in [2] and 4.65% (inactive) in experiment [11]. For the same compound, in [13], the activity, negative = inhibition is -6.67% (inactive). In addition, the Potency entry in experiment [6], in experiment [7] and in [14] was “inactive” in each case. The max response in experiment [11] (setting [17]) is 12.8%; in [11] (setting [18]), 19.8%.

As for `FC(F)(F)c1cc(CN2CCC3(CCNCC3)CC2)cc(C(F)(F)F)c1`, the values for the Potency in experiment [1] and in experiment [5] were > 11.4 µM (inactive) and > 46 µM (inactive), respectively. Moreover, the figures for the activity change, negative = inhibition in experiment [2], in experiment [4] and in [11] were 3.22% (inactive), 9.54% (inactive) and -1.92% (inactive), respectively. The Potency entry in experiment [3], in experiment [6], in [7] and in [8] was “inactive” throughout. Further, the activity, negative = inhibition in experiment [13] was 1.83% (inactive). Moreover, the max response in [11] (setting [17]) is -8.05%; in experiment [11] (setting [18]), -9.72%.

Regarding `N#Cc1ccc(CN2CCC3(CC2)CCN(S(=O)(=O)c2ccccc2)CC3)cc1`, the figures for the Potency in experiment [1] and in experiment [5] were > 11.4 µM (inactive) and > 46 µM (inactive), respectively. In addition, the results for the activity change, negative = inhibition in experiment [2] and in experiment [11] were -18.1% (inactive) and -0.545% (inactive), respectively. The Potency entry in [3], in experiment [6], in experiment [7] and in experiment [8] was “inactive” throughout. Besides, the activity, negative = inhibition in [13] was 1.33% (inactive). For the same compound, the max response in [11] (setting [17]) came out at 11.7%; in [11] (setting [18]) it was 10.8%.

`N#Cc1ccc(CN2CC[C@@]3(CCCN(S(=O)(=O)c4ccccc4)C3)C2)cc1`: the Potency in experiment [1] is > 11.4 µM (inactive); in experiment [3], 15.8 µM (active); in experiment [5], > 46 µM (inactive). Moreover, the results for the activity change, negative = inhibition in experiment [2] and in experiment [11] were 0.616% (inactive) and -4.95% (inactive), respectively. The activity, negative = inhibition in experiment [13] was -5.91% (inactive). Moreover, the Potency entry in experiment [6] and in experiment [7] was “inactive” each time. The max response in experiment [11] (setting [17]) was 13.6%; in experiment [11] (setting [18]), 7.48%.

Take `COc1ccc(Oc2ncc3nc(-c4cc(F)cc(F)c4)c(=O)n(C)c3n2)cc1`: the Potency was > 11.4 µM (inactive) in [1]; 3.16 µM (active) in experiment [3]; > 9.22 µM (inactive) in experiment [16]; > 46 µM (inactive) in [5]; 5.01 µM (active) in [14]. Besides, the figures for the activity change, negative = inhibition in experiment [2], in [4] and in [11] were 18.9% (inactive), -15.3% (inactive) and -5.54% (inactive), respectively. The Potency entry in experiment [6] and in experiment [8] was “inactive” in each case. Moreover, the max response is 13.4% in [11] (setting [17]) and -2.06% in experiment [11] (setting [18]).

These data come from PubChem BioAssay (NCATS).
